Measured values published in PubChem BioAssay AID853 (Columbia University Molecular Screening Center, 2007).
The campaign covered roughly 47,000 compounds. About 200 (0.43%) were called active. Not shown: some 1% with an inconclusive outcome.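 How the source made its calls: active means inhibition of aggregate fluorescence above about 70%, also judged a hit by eye on the cell image (limit read from the data, passing the limit was not always enough); inconclusive means no rule stated for this call; inactive means not judged a hit on image review.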 For the sample, actives were picked, then their nearest neighbours and some compounds at random.

Experiment: removal of polyQ htt aggregates in HeLa – imaging, HeLa Exon1htt(103Q)mCFP, confocal imaging, primary screen (AID 853);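 further: cells exposed to compound for three days before fixation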
Details: aggregate imaging, at 1.5 µM; fraction fluorescence in grains: measured here: aggregate grain fluorescence fraction, stronger effect = lower value; inhibition: stronger effect = higher value, zero = plate's median compound well
With `CSCC[C@H](NC(=O)NCCc1ccc(F)cc1)C(=O)O` the fraction fluorescence in grains was 15.6 and the inhibition was 18.4% (inactive). For `CC1=C(C(N)=O)C(c2sccc2C)n2nnnc2N1` (centres undefined), the fraction fluorescence in grains was 60.2 and the inhibition was -59.3% (inactive). For `Cc1cc(C)nc(SCc2ccccc2C#N)n1`, the fraction fluorescence in grains was 35.4 and the inhibition was -3.8% (inactive). For `CCCc1nc2ccccc2c(C(=O)OCc2nnc(-c3cc(OC)c(OC)c(OC)c3)o2)c1CC`, the fraction fluorescence in grains was 19.4 and the inhibition was -8% (inactive). In the case of `Cc1ccccc1NC(=O)c1cnn(-c2ccccc2)c1NC(=O)c1ccco1`, the fraction fluorescence in grains is reported as 65.2 and the inhibition is reported as -45.9% (inactive). For `O=C(O)c1ccc(F)c(S(=O)(=O)Nc2ccccc2)c1`, the fraction fluorescence in grains was 49.7 and the inhibition was -13.1% (inactive). In the case of `CC(=O)NC(C)c1nc2ccccc2n1Cc1ccccc1F` (centres undefined), the fraction fluorescence in grains is reported as 3.88 and the inhibition is reported as 76.4% (active). With `CCn1c(CNC(=O)c2ccccc2)nnc1SCC(=O)N1CCN(c2ccccc2)CC1` the fraction fluorescence in grains was 10.5 and the inhibition was 45.3% (inactive). With `CC1(C)CCc2nc(SCc3ccccc3)c(C#N)cc2C1` the fraction fluorescence in grains was 21.6 and the inhibition was -20.9% (inactive). In the case of `CCC(c1nnnn1Cc1ccccc1)N(Cc1cc2cc(OC)ccc2[nH]c1=O)CC1CCCO1` (centres undefined), the fraction fluorescence in grains is reported as 3.01 and the inhibition is reported as 83.8% (active). With `CCCCCN1CC(O)=C(c2nc(-c3ccc(Cl)cc3)cs2)C1=N` the fraction fluorescence in grains was 36.3 and the inhibition was 8.6% (inactive). In the case of `Cn1sc(NC(=O)c2ccccc2)nc1=O`, the fraction fluorescence in grains is reported as 24.3 and the inhibition is reported as -16.8% (inactive). For `O=C(Nc1cccc(NC(=O)c2ccco2)c1)c1cnccn1`, the fraction fluorescence in grains was 17.1 and the inhibition was 4% (inactive). In the case of `O=C(C(NS(=O)(=O)c1cccc2nsnc12)c1ccccc1)N1CCN(c2ccccn2)CC1` (centres undefined), the fraction fluorescence in grains is reported as 32.5 and the inhibition is reported as 12.4% (inactive). In the case of `CCOC(=O)C(C)Oc1cccc2c(=O)n(CC(=O)N3CCc4ccccc43)ccc12` (centres undefined), the fraction fluorescence in grains is reported as 44.7 and the inhibition is reported as -33.2% (inactive). In the case of `CC(=O)Nc1ccccc1C(=O)C(=O)Nc1ccc(F)cc1`, the fraction fluorescence in grains is reported as 57.6 and the inhibition is reported as -48.2% (inactive). For `COc1nc(NC2CCCCC2)nc(N2CCCCCC2)n1`, the fraction fluorescence in grains was 7.28 and the inhibition was 62.7% (inactive). In the case of `O=C(O)c1ccc(NS(=O)(=O)c2cccc3nsnc23)cc1`, the fraction fluorescence in grains is reported as 5.36 and the inhibition is reported as 70.5% (active). With `Cc1c(NC(=O)c2cc(-c3ccc(Cl)s3)nc3ccccc23)c(=O)n(-c2ccccc2)n1C` the fraction fluorescence in grains was 26.1 and the inhibition was 21.8% (inactive). With `c1ccc(Nc2n[nH]nc2-c2ccccc2)cc1` the fraction fluorescence in grains was 19.1 and the inhibition was -9.8% (inactive). For `ONC(=Nc1ccc(Cl)cc1)c1ccccc1Cl`, the fraction fluorescence in grains was 37.5 and the inhibition was 2.4% (inactive). For `CC(C)(C)C(=O)Cn1c(NCCO)nc2ccccc21`, the fraction fluorescence in grains was 13.3 and the inhibition was 30.8% (inactive). For `O=C(c1ccc2c(c1)OCO2)N1CCOCC1`, the fraction fluorescence in grains was 22 and the inhibition was -3.2% (inactive). In the case of `Cc1ccn(C(CC(=O)c2ccc(Br)cc2)C(=O)O)n1` (centres undefined), the fraction fluorescence in grains is reported as 10.2 and the inhibition is reported as 68.3% (inactive). In the case of `Cc1nc2nc(C)c(CCC(=O)N3CCN(c4ccccc4)CC3)c(C)n2n1`, the fraction fluorescence in grains is reported as 38.5 and the inhibition is reported as -21.5% (inactive). With `Cc1nc(-c2ccccc2)sc1-c1nc(-c2ccccc2)ncc1S(=O)(=O)c1ccccc1` the fraction fluorescence in grains was 41.3 and the inhibition was 7.6% (inactive). In the case of `CCSC(C)CC1C/C(=N/O)c2c(C)noc2C1` (centres undefined), the fraction fluorescence in grains is reported as 43.5 and the inhibition is reported as -15.9% (inactive). For `O=C(Nc1ncc2c(n1)-c1ccccc1OC2)c1ccc(Cl)cc1`, the fraction fluorescence in grains was 34.8 and the inhibition was 7.6% (inactive). In the case of `COc1ccc(/C=C(\NC(=O)c2ccc(OC)c(OC)c2)C(=O)NCCc2c[nH]c3ccccc23)cc1`, the fraction fluorescence in grains is reported as 62.4 and the inhibition is reported as -62.1% (inactive). For `CN(C)/C=C(\C#N)C(=O)c1cccnc1Oc1cccc(F)c1`, the fraction fluorescence in grains was 38.8 and the inhibition was -0.9% (inactive). In the case of `COC(=O)[C@@H](NC(=O)Nc1cc(Cl)ccc1C)C(C)C`, the fraction fluorescence in grains is reported as 45.5 and the inhibition is reported as -4.8% (inactive). In the case of `Cc1cccc(C)c1-n1c(C)cc(/C=C2\C(=O)NN(c3ccccc3)C2=O)c1C`, the fraction fluorescence in grains is reported as 26.9 and the inhibition is reported as 30.9% (inactive). For `COc1ccc(CNC(=O)CCn2cccc2)cc1`, the fraction fluorescence in grains was 29.6 and the inhibition was -25.4% (inactive). For `O=S(=O)(/C=C/c1ccccc1)NCCc1ccccn1`, the fraction fluorescence in grains was 31.8 and the inhibition was 7.7% (inactive). In the case of `CC(C)C[C@H](NC(=O)NCCc1ccc(Cl)cc1)C(=O)O`, the fraction fluorescence in grains is reported as 16.2 and the inhibition is reported as 12.2% (inactive). With `O=C(c1ccccn1)c1ncc(C(F)(F)F)cc1Cl` the fraction fluorescence in grains was 11.8 and the inhibition was 69.6% (inactive). For `COc1ccc(C(C#N)Nc2ccccc2C)cc1` (centres undefined), the fraction fluorescence in grains was 18 and the inhibition was 57.1% (inactive). In the case of `CCSc1nnc(NC(=O)Cc2ccccc2OC)s1`, the fraction fluorescence in grains is reported as 52.6 and the inhibition is reported as -25.1% (inactive). For `CCCCOC(=O)Cn1c(=O)n(CC(=O)OCCCC)c2cc(C)ccc21`, the fraction fluorescence in grains was 19 and the inhibition was -6.9% (inactive). For `COCCOC(=O)C1=C(C)NC(=O)NC1c1ccc(Cl)cc1` (centres undefined), the fraction fluorescence in grains was 28.5 and the inhibition was 33.5% (inactive). In the case of `COC(=O)C(C)Oc1ccc2c(-c3cccc([N+](=O)[O-])c3)cc(=O)oc2c1` (centres undefined), the fraction fluorescence in grains is reported as 35.3 and the inhibition is reported as 9.1% (inactive). With `COC(=O)C1C(=O)NCC1c1ccc(OC)cc1` (centres undefined) the fraction fluorescence in grains was 12 and the inhibition was 35.5% (inactive).
